Assay results published in PubChem BioAssay.
Results filed as inconclusive are left out. The source made the active and inactive calls. Unless noted, the limit is not given here; nearly all actives have AC50 up to about 26 µM.

How the values were obtained:
[1] = viability loss in pontine glioma line – cell-based, SU-DIPG-XIII, MIPE5.0, CellTiter-Glo, qHTS, dose response (AID 1347064; cut-off not given, nearly all actives have AC50 up to about 23 µM;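 as to AC50: cells exposed to compound for 48 hours before the viability read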); conditions: CellTiter-Glo ATP luminescence
[2] = viability loss in pontine glioma line – cell-based, SU-DIPG-XXV, MIPE5.0, CellTiter-Glo, qHTS, dose response (AID 1347065); conditions: CellTiter-Glo ATP luminescence;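 also: cells exposed to compound for 48 hours before ATP readout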
[3] = JHH-DIPG-1 glioma cell viability, MIPE5.0 library, CellTiter-Glo luminescence, qHTS (AID 1347067); conditions: JHH-DIPG-1 glioma viability, CellTiter-Glo ATP luminescence;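 also: cells exposed to compound for 48 hours before readout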
[4] = growth inhibition of DIPG cells – cell-based, MIPE5.0 library, qHTS (AID 1347068; cut-off not given, nearly all actives have IC50 up to about 30 µM;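 as to IC50: cells exposed to compound for 48 hours before viability readout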); conditions: SU-DIPG-XXV viability
[5] = growth inhibition of DIPG cells – cell-based, MIPE4.0 library, CellTiter-Glo luminescence, qHTS (AID 1347066; cut-off not given, nearly all actives have AC50 up to about 30 µM;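 also: cells exposed to compound for 48 hours before readout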); conditions: SU-DIPG-VI viability, CellTiter-Glo ATP luminescence
[6] = viability loss with induced miR-34 in A549 – imaging, A549 dox-inducible miR-34, nuclei and caspase counts, primary screen (AID 1347080;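 active = compounds whose cell count with miR-34 switched on is under 0.7 times the count with it off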); conditions: A549 miR-34 inducible, Hoechst nuclei count, 48 h
[7] = MELAS cybrid and Rieske KO viability enhancers – cell-based, MELAS cybrids, Rieske KO mouse fibroblasts, CellTiter-Glo, primary screen (AID 1508586;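 active = mean z-score across replicates of 1.96 or higher in either the MELAS or the Rieske mutant cell line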;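 also: z relative to plate mean and SD of compound and empty wells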); conditions: low glucose

With `CCN1C(=O)CNc2ncc(-c3ccc(-c4ncn[nH]4)nc3C)nc21` the AC50 [1] was 4.17 µM (active), the AC50 [2] was 1.48 µM (active) and the AC50 [3] was 5.9 µM (active). For the same compound, the IC50 [4] was 8.33 µM (active).

For `CN[C@@H](C)C(=O)N[C@H](C(=O)N1CCC[C@H]1C(=O)Nc1snnc1-c1ccccc1)C1CCCCC1`, the outcome [1] was “inactive”, the outcome [2] was “inactive” and the outcome [3] was “inactive”. For the same compound, the outcome [4] was “inactive”.

For `Cc1ccc(-n2c(C)cc(-c3nnc4n3CCCCC4)c2C)cc1`, the AC50 [1] was 14.8 µM (active), the AC50 [2] was 20.9 µM (active) and the AC50 [3] was 18.6 µM (active).

For `CCS(=O)(=O)N1CCN(c2ccc(Nc3ncc(C(N)=O)c(NC4CC4)n3)cc2)CC1`, the AC50 [1] was 16.6 µM (active), the AC50 [2] was 11.8 µM (active) and the AC50 [3] was 14.8 µM (active). The IC50 [4] was 23.5 µM (active).

In the case of `Cc1ccc(NC(=O)[C@H]2CCCN(C(=O)c3c(C)cccc3F)[C@H]2c2ccc(NC3CCCC3)cc2)cc1C(F)(F)F`, the outcome [1] is reported as “inactive”, the outcome [2] is reported as “inactive” and the outcome [3] is reported as “inactive”. For the same compound, the outcome [4] was “inactive”.

With `COC1(c2sc3c(N4CCOCC4)nc(-c4cnc(N)nc4)nc3c2C)COC1` the AC50 [1] was 0.661 µM (active), the AC50 [2] was 0.132 µM (active) and the AC50 [3] was 0.525 µM (active). For the same compound, the IC50 [4] was 1.18 µM (active).

With `CN1C(=O)N[C@H](Cc2c[nH]c3c(Cl)cccc23)C1=O` the outcome [1] was “inactive”, the outcome [2] was “inactive” and the outcome [3] was “inactive”.

For `OC(c1ccc(-c2ccc(CN3CCN(Cc4ccncc4)CC3)cc2)c(F)c1)(C(F)(F)F)C(F)(F)F`, the outcome [1] was “inactive”, the outcome [2] was “inactive” and the outcome [3] was “inactive”. The outcome [4] was “inactive”.

With `CC1(C(=O)O)CCC2(C)CCC3(C)C(=CC(=O)C4C5(C)CCC(OC6OC(C(=O)O)C(O)C(O)C6OC6OC(C(=O)O)C(O)C(O)C6O)C(C)(C)C5CCC43C)C2C1` (centres undefined) the outcome [1] was “inactive”, the outcome [2] was “inactive” and the outcome [3] was “inactive”. The outcome [4] was “inactive”.

In the case of `Cc1c(C(=O)Nc2ccc(Oc3ccnc4[nH]cc(-c5ccccc5)c34)c(F)c2)c(=O)n(-c2ccc(F)cc2)n1C`, the AC50 [1] is reported as 16.6 µM (active), the AC50 [2] is reported as 5.25 µM (active) and the AC50 [3] is reported as 16.6 µM (active).

In the case of `CONC(=O)Nc1ccc(-c2sc3c(c2CN(C)C)c(=O)n(-c2ccc(OC)nn2)c(=O)n3Cc2c(F)cccc2F)cc1`, the outcome [1] is reported as “inactive”, the outcome [2] is reported as “inactive” and the outcome [3] is reported as “inactive”.

In the case of `COCCCc1sc(-c2ccccc2)nc1C(=O)Nc1ccccc1-c1nc2cc(CN3CCCC3)cnc2s1`, the AC50 [1] is reported as 9.1 µM (active) and the AC50 [2] is reported as 12.9 µM (active).

With `COCc1c(-c2ccc(NC(=O)Nc3cc(C(F)(F)F)ccc3F)c(F)c2)c2c(N)ncnn2c1CN1CCOCC1` the AC50 [1] was 0.295 µM (active), the AC50 [2] was 0.186 µM (active) and the AC50 [3] was 6.61 µM (active). For the same compound, the IC50 [4] was 7.42 µM (active).

In the case of `O=C(NC[C@H](O)CN1CCc2ccccc2C1)c1ccnc(NC2CCC2)c1`, the outcome [1] is reported as “inactive”, the outcome [2] is reported as “inactive” and the AC50 [3] is reported as 23.5 µM (active). For the same compound, the outcome [4] was “inactive”.

For `Cc1c(NC(=O)c2cc(C(N)=O)nc3cc(F)ccc23)c(C(F)(F)F)nn1Cc1ccc(C(C)(C)C)cc1`, the AC50 [1] was 26.3 µM (active), the AC50 [2] was 20.9 µM (active) and the AC50 [3] was 23.5 µM (active).

In the case of `C[C@@H](C(=O)Nc1ccc(Cl)cc1)C1CCC(c2ccnc3ccc(F)cc23)CC1` (some centres undefined), the outcome [1] is reported as “inactive”, the outcome [2] is reported as “inactive” and the outcome [3] is reported as “inactive”.

With `Nc1nccc2c1ncn2[C@@H]1C=C(CO)[C@@H](O)[C@H]1O` the outcome [1] was “inactive”, the outcome [2] was “inactive” and the outcome [3] was “inactive”. For the same compound, the outcome [4] was “inactive”.

In the case of `O=C1OC(COc2ccccc2[N+](=O)[O-])CC1Cc1ccccc1` (centres undefined), the outcome [1] is reported as “inactive”, the outcome [2] is reported as “inactive” and the outcome [3] is reported as “inactive”. The outcome [4] was “inactive”.

For `O=C(Cc1cccc(OC(F)(F)F)c1)Nc1ccc(CCCCc2nnc(NC(=O)Cc3ccccn3)s2)nn1`, the AC50 [1] was 13.2 µM (active), the AC50 [2] was 14.8 µM (active) and the AC50 [3] was 20.9 µM (active). The outcome [4] was “inactive”.

For `CC(C)n1c(=O)cc(N[C@@H](C)c2ccccc2)[nH]c1=O`, the AC50 [1] was 9.34 µM (active), the AC50 [2] was 10.5 µM (active) and the AC50 [3] was 14.8 µM (active). The outcome [4] was “inactive”.

With `CCNCCc1ccc(CN(CC)c2cc(OC)ccc2[C@@H]2CCc3cc(O)ccc3C2)cc1` the AC50 [1] was 7.42 µM (active), the AC50 [2] was 8.33 µM (active) and the AC50 [3] was 5.25 µM (active). The IC50 [4] was 3.32 µM (active).

For `Cc1cc(O)c(-c2ccc([C@@H](C)CN(C)C)cc2)c2c1[nH]c(=O)c1sccc12`, the AC50 [1] was 0.417 µM (active), the AC50 [2] was 0.332 µM (active) and the AC50 [3] was 0.417 µM (active). The IC50 [4] was 0.332 µM (active).

With `COc1ncc(Nc2ncc([C@H](C)N3CCN(S(C)(=O)=O)CC3)cc2-c2nc(C)nc(N)n2)cc1F` the AC50 [1] was 0.525 µM (active), the AC50 [2] was 0.105 µM (active) and the AC50 [3] was 1.18 µM (active).

For `NC(=O)c1cnc(N[C@@H]2CCCC[C@@H]2N)nc1Nc1cccc(-n2nccn2)c1`, the AC50 [1] was 7.42 µM (active), the AC50 [2] was 5.25 µM (active) and the AC50 [3] was 23.5 µM (active). The IC50 [4] was 18.6 µM (active).

With `NC(=S)N/N=C/c1ncccc1N` the AC50 [1] was 11.8 µM (active), the AC50 [2] was 16.6 µM (active) and the AC50 [3] was 14.8 µM (active).

For `COc1ccc(-n2cnc3cc(C(=O)N4CCCCC4)ccc32)cc1`, the outcome [1] was “inactive”, the outcome [2] was “inactive” and the outcome [3] was “inactive”. The outcome [4] was “inactive”.

With `N#Cc1ccc(-c2c(-c3ncn[nH]3)sc(N3CCOCC3)c2C#N)c(F)c1` the AC50 [1] was 5.9 µM (active), the AC50 [2] was 1.48 µM (active) and the AC50 [3] was 10.5 µM (active). The IC50 [4] was 4.68 µM (active).

In the case of `COc1cccc([C@@H](C)NCCCc2ccccc2Cl)c1`, the outcome [1] is reported as “inactive”, the outcome [5] is reported as “inactive” and the outcome [3] is reported as “inactive”. For the same compound, the outcome [4] was “inactive”.

With `O=C(NNc1ccccc1)c1ccncc1` the outcome [1] was “inactive”, the outcome [2] was “inactive” and the outcome [4] was “inactive”. The fold change ([6]; stronger effect = lower value, cell number ratio, induced over uninduced) was 0.922 (inactive), the fold change ([6]; measured here: relative caspase fold change +Dox/-Dox) was 0.452 and the cell count ([6]; measured here: total cells with miR-34 induction, stronger effect = lower value) was 7960. The cell count ([6]; measured here: total cells without miR-34 induction) was 8630, the z-score ([7]; MELAS cybrid survival, CellTiter-Glo 48 h, stronger effect = higher value) was -0.433 (inactive) and the z-score ([7]; Rieske KO mouse fibroblast survival, CellTiter-Glo 72 h) was -1.65.

With `CCN(CCCOc1ccc2c(Nc3cc(CC(=O)Nc4cccc(F)c4)[nH]n3)ncnc2c1)CCOP(=O)(O)O` the outcome [1] was “inactive”, the AC50 [2] was 1.18 µM (active) and the outcome [4] was “inactive”.
